# Measured values taken from PubChem BioAssay (Tox21).
# Inconclusive results are not listed. A call without a number means that no potency is given here. Values without a mark were called inactive. The source made the active and inactive calls. The call rests on the fitted dose curve; in most records, active means well fitted inhibition curve with a large enough effect in the signal ratio in the repeat runs (not every such curve was filed as active); inconclusive means weak or mixed curves, or effect the other way; inactive means no such curve, though single readings can be large or run the other way; the % refers to the signal ratio.
# Molecular target: Estrogen receptor beta (Homo sapiens) (UniProt Q92731)
# Sequence (Q92731 whole entry, looked up): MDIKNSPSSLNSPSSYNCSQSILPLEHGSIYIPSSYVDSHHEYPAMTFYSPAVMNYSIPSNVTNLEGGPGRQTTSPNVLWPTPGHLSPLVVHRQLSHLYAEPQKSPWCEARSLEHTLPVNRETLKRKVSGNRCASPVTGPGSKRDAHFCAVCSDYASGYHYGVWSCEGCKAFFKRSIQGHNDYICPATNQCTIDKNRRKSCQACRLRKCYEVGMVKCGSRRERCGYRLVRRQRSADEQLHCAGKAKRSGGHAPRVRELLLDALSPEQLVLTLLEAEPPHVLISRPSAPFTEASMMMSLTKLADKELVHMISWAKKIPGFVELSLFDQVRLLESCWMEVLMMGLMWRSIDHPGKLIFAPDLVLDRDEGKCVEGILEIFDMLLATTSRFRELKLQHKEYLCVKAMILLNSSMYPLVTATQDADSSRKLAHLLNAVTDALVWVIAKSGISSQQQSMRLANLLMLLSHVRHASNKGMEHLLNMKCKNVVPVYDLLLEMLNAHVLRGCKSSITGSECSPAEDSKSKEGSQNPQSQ
# Test: qHTS assay to identify small molecule antagonists of the estrogen receptor beta (ER-beta) signaling pathway (AID 1259378)
# Settings: ER-beta-UAS-bla HEK293T, beta-lactamase FRET ratio, 16 h; series mostly up to 92.4 µM
# Source text: National Center for Advancing Translational Sciences [NCATS]
# NIH Chemical Genomics Center [NCGC]
# U.S. Environmental Protection Agency [EPA]
# National Institutes of Environmental Health Sciences [NIEHS]
# National Toxicology Program [NTP]
# U.S. Food and Drug Administration [FDA]
# Estrogen receptor (ER), a nuclear hormone receptor, plays an important role in development, metabolic homeostasis and reproduction. Two subtypes of ER, ER-alpha and ER-beta, have similar expression patterns with some uniqueness in both types. Endocrine disrupting chemicals (EDCs) and their interactions with steroid hormone receptors like ER causes disruption of normal endocrine function. To identify the compounds that inhibit ER signaling, an ER-beta-UAS-bla GripTite cell line (Life Technologies, Madison, WI, USA) containing a beta-lactamase reporter gene under the control of an UAS response element was used to screen Tox21 10K compound library.
# Tox21 Assay Protocol Summary:
# ER-beta-UAS-bla HEK293T cells were dispensed at 2,000 cells/4 uL of assay medium containing 2% charcoal stripped FBS per well into black wall/clear-bottom 1536-well plates using a Multidrop Combi (ThermoFisher Scientific, Waltham, MA) dispenser. After the assay plates were incubated at a 37C and 5% CO2 for 6 hr, 23 nL of compounds dissolved in DMSO, positive controls or DMSO only was transferred to the assay plate by a Pintool station (Kalypsys, San Diego, CA), followed by addition of 1 uL (1nM as final concentration) of 17-beta-estradiol (E2) in assay medium using a BioRAPTR FRD (Flying Reagent Dispenser, Aurora Discovery, San Diego, CA). The plates were incubated at 37C and 5% CO2 for 16 hr. Then 1 uL of LiveBLAzerTM B/G FRET substrate was added using a Flying Reagent Dispenser, the plates were incubated at room temperature for 2 hours, and fluorescence intensity was measured by an Envision plate reader (PerkinElmer, Shelton, CT).
# Potency means the concentration at half of the fitted maximal effect.
Compound,Potency,"activity, negative = inhibition"
O=Cc1c(Cl)cccc1Cl,inactive,–
CCCCCCCCCCCC(=O)[O][Sn]([CH2]CCC)([CH2]CCC)[O]C(=O)CCCCCCCCCCC,inactive,–
CCC(C)=O,inactive,–
CCOCCn1c(C2CCN(CCc3ccc(C(C)(C)C(=O)O)cc3)CC2)nc2ccccc21,inactive,–
[O]=[Bi],–,1.25% [at 8.39 µM]
CO[Si](C)(OC)OC,inactive,–
CC(C)=CC=O,inactive,–
CCCCC/C(=C\c1ccccc1)CO,inactive,–
O=S1OCCO1,inactive,–
OC/C(Br)=C(\Br)CO,inactive,–
CC#N,inactive,–
C=CCCCCCCCCCCCCCCCC,–,3.67% [at 8.39 µM]
CCCCCCCC/C=C\CCCCCCCC(=O)OC,inactive,–
COc1ccc(C(=O)c2cccc(O)c2)c(OC)c1,43.2 µM (active),–
Cc1nc2ccccn2c(=O)c1CCN1CCC(C(=O)c2ccc(F)cc2)CC1,inactive,–
Cc1ccnc2ccccc12,inactive,–
NC(=O)Nc1ccc(Cl)cc1,inactive,–
CCc1cccc(N(C)C(N)=Nc2cccc3ccccc23)c1,inactive,–
CC(CCc1ccc2c(c1)OCO2)NN (stereo not given),inactive,–
CCn1cc(C(=O)O)c(=O)c2cc(F)c(N3CCNCC3)nc21,inactive,–

Compound,Potency,"activity, negative = inhibition"
CC1CN(c2cc3c(cc2F)c(=O)c(C(=O)O)cn3-c2ccc(F)cc2F)CCN1 (stereo not given),–,1.81% [at 8.39 µM]
O=C(O)C(Cc1cc(I)c(O)c(I)c1)c1ccccc1 (stereo not given),inactive,–
CCOC(=O)OCC,inactive,–
CC(C)(C)C(=O)O,inactive,–
Cc1nccn1-c1ccc(Sc2cccc(C3(C(N)=O)CCOCC3)c2)cc1,9.69 µM (active),–
CCOC(=N)CC(=O)OCC,inactive,–
CCC(C(=O)OCCN(CC)CC)c1ccccc1 (stereo not given),inactive,–
Cc1nc2ccccc2s1,inactive,–
C/C=C(\C)C(=O)OCCC(C)CCC=C(C)C (stereo not given),inactive,–
CC(=O)[C@H]1CC[C@H]2[C@@H]3C[C@H](C)C4=CC(=O)CC[C@]4(C)[C@H]3[C@@H](O)C[C@]12C,inactive,–
C=CC(C)(O)CCCC(C)CCCC(C)CCCC(C)C (stereo not given),inactive,–
CCN(CC)CCNC(=O)c1ccc(NC(C)=O)cc1,inactive,–
COC(=O)Nc1nc2ccc(C(=O)c3cccs3)cc2[nH]1,inactive,–
C=C(C)C(=O)OCCOC(=O)CC(C)=O,inactive,–
C[Si](NC1CCCCC1)(NC1CCCCC1)NC1CCCCC1,inactive,–
COc1ccc(CCC(=O)c2c(O)cc(O[C@@H]3O[C@H](CO)[C@@H](O)[C@H](O)[C@H]3O[C@@H]3O[C@@H](C)[C@H](O)[C@@H](O)[C@H]3O)cc2O)cc1O,inactive,–
CCCOCCOCCO,inactive,–
O=C(O)c1snc(Cl)c1Cl,inactive,–
CC(=O)Nc1ccccc1C,inactive,–
CCOC(=O)CC(=O)C(=O)OCC,48.6 µM (active),–
